From PubChem BioAssay
Sampled rows, rich in hits. Any-hit rate of the full collection: about 3.4%.
APP 5'UTR act: APP 5'UTR luciferase reporter activation; activation, % at 2 µM; 1% of 190,000 active; SH-SY5Y APP 5'UTR luciferase reporter, luminescence; zero percent = DMSO vehicle wells;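 active = activation above a set limit, based on mean plus 3 SD of controls, cut at about 140% in these data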
hcDAF-12 act: H. contortus DAF-12 activation, primary screen; HEK293 hcDAF-12 lit1-tk-luc reporter, luminescence; 0% DMSO, 100% Δ7-dafachronic acid; activation, % at 6.8 µM; 1.4% of 370,000 active;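 active = activation above the mean of all tested compounds plus 3 SD, cut at about 5.5% in these data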
NF-kB neuron act: compounds increasing NF-kB expression in human neuronal cells | fold change at 12.5 µM | NF-kB reporter expression; hits give high values | AID 1239 | 1.6% of 190,000 active; in the data active = fold change above about 3.3
ssDAF-12 act: activators of S. stercoralis DAF-12 nuclear receptor | activation, % at 6.8 µM | 1% of 370,000 active | HEK293 ssDAF-12/GRIP1 lit1-tk-luc reporter, luminescence; % of 3 µM dafachronic acid response;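 active = activation above the mean over all tested compounds plus 3 SD, cut at about 0.9% in these data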
hgDAF-12 ag: activates the H. glycines DAF-12 receptor ligand-binding domain | activation, % at 6.8 µM | AID 687014 | HEK293 GAL4-hgDAF12 UAS-luciferase reporter, agonist luminescence; normalized to butyrate control | 1.8% of 370,000 active;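 active = activation above a cutoff set at the mean of all screened compounds plus 3 SD, cut at about 10% in these data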
Numbers stand for hits; . = inactive; / = no result shown.

SMILES	APP 5'UTR act	hcDAF-12 act	NF-kB neuron act	ssDAF-12 act	hgDAF-12 ag
CCOC(=O)c1sc(=NC(=O)c2cc(OC)c(OC)c(OC)c2)n(C)c1C	.	.	.	.	.
NNc1ncnc2sc3c(c12)CCC3	.	.	.	.	12
O=C(CSc1nc2ccccc2c(=O)n1NC(=O)c1ccccc1)c1ccc(Cl)cc1	158	.	.	.	12
Cc1ccc(CN2CCCCC(NC(=O)c3ccc(C)cc3)C2=O)cc1 (stereo not drawn)	/	.	/	.	.
Cn1nnc2cc(C(=O)NC3CC3)ccc21	.	.	.	.	.
COc1ccc(C(=O)C2(C(=O)NCc3ccccc3)CC(c3ccccc3C(F)(F)F)=NO2)cc1 (stereo not drawn)	/	.	/	.	.
CCOC(=O)/C(C#N)=C/C=C1/C=CC=CN1C	/	.	/	.	.
O=C(Nc1ccc(CN2CCOCC2)cc1)c1ccc(Cl)cc1Cl	/	.	/	.	.
N#Cc1cccc(CNCC(=O)N2CCC3(CC2)OCCO3)c1	/	.	/	.	.
CC(On1c(-c2ccccc2)nc2ccc(Cl)cc21)C(=O)O (stereo not drawn)	.	.	.	.	.
c1ccc(-c2ccc(-c3ccncn3)cc2)cc1	/	.	/	.	12
COC(=O)C1CCN(C(=O)CCCOc2ccccc2)CC1	145.9	.	.	.	.
COC1CCN(C(=O)C2CCC(=O)N(C3CCCCCC3)C2)CC1 (stereo not drawn)	/	6.3	/	.	.
Nc1c(C(=O)c2ccc(Br)s2)oc2ccccc12	.	.	.	.	.
N/C(=N\OC(=O)/C=C/c1ccccc1)c1ccc(Cl)cc1	/	.	/	.	.
CS(=O)(=O)c1cnc2c(-c3ccc(F)cc3)cnn2c1N	.	.	3.51	.	.
CCCN1CCS(=O)(=O)N(Cc2cn(Cc3ccc(C)cc3)nn2)C(C(=O)OC)C1 (stereo not drawn)	/	.	/	.	.
CCCCCCCCN1C(=O)[C@@H](CC(=O)NCc2ccccc2)C[C@@]2(C(=O)OC)C1=C[C@H](C(C)C)O[C@@H]2C1CC1	/	.	/	.	.
COC(=O)c1ccccc1NC(=O)C1CC=CCC1C(=O)O (stereo not drawn)	.	.	.	.	.
COc1ccc(-c2cn3cccc(C)c3n2)cc1Br	137	.	4.8	.	.
CSc1nc(=O)n(CCC#N)nc1SC	/	.	/	.	.
COc1ccc(C2CC(=O)C(c3ccccc3C)=CN2Cc2ccccc2)cc1 (stereo not drawn)	/	.	/	.	.
CCOc1ccc(NC(=O)c2cc(-c3ccc(Cl)cc3)nc3ccccc23)cc1	/	.	/	.	.
COc1cccc(C(=O)NCCC2=CCCCC2)c1	153	.	.	.	12
Nn1c(-c2ccccc2)nc2cc(Cl)ccc2c1=O	/	5.7	/	1.9	.
SMILES	APP 5'UTR act	hcDAF-12 act	NF-kB neuron act	ssDAF-12 act	hgDAF-12 ag
COc1cc(-c2nc3ccccc3c(=O)n2N)cc(OC)c1OC	.	.	.	5.7	.
Cc1c(/C=N\NC(=O)c2ccc(F)cc2)cnn1C	.	.	.	.	.
CC1(c2nnnn2C2CCCCC2)CCCC(=O)N1CCc1ccc(O)cc1 (stereo not drawn)	/	.	/	.	.
O=C(/C=C\Nc1ccc2c(c1)OCO2)c1ccc(Cl)s1	164	.	.	.	.
CCCCCCCCN1C(=O)[C@@H](CC(=O)NCCCOCCCC)C[C@@]2(C(=O)OC)C1=C[C@H](COCc1ccccc1)O[C@@H]2C	/	.	/	.	.
O=C(NCCc1ccccc1)C1(c2ccccc2)CCCC1	/	.	/	.	.
C/C(=N\NC(=O)c1nn(C)c(C)c1Br)c1ccc(NC(=O)C2CCCC2)cc1	/	.	/	.	12
Cc1c(C)n(C)c2ccc([N+](=O)[O-])cc12	.	.	.	.	.
COc1ccc(C(=O)NCCC2=CCCCC2)cc1OC	.	.	.	.	.
CS(=O)(=O)c1ccc2nc(NC(=O)c3ccccc3)sc2c1	/	.	/	.	11
O=C(NC(=S)Nc1ccccc1N1CCCC1)c1cccs1	/	5.7	/	.	.
COC(=O)c1ccc(CO/N=C/c2ccc(OC)cc2)o1	.	.	4.6	.	.
CCOC(=O)N1CCN(c2ccc(Cl)cc2)CC1	.	.	.	.	.
O=S(=O)(NCc1csc(-c2cccnc2)n1)c1cccs1	.	.	.	0.9	.
CCOC(=O)[C@@]12CCC3=C1N(CCC3)C(=O)[C@H](CC(=O)N1CCC(c3ccccc3)CC1)C2	/	.	/	.	.
CC(=O)Nc1ccc(NC(=O)Nc2cccc(Cl)c2)cc1	/	.	/	.	.
Cc1ccc(NC(=O)c2oc3ccccc3c2NC(=O)c2ccc3c(c2)OCO3)cc1	.	.	.	1.1	.
Cc1cc(NCCCN2CCOCC2)n2ncc(-c3ccccc3)c2n1	155.5	6.0	4.42	1.3	10.7
COC(=O)c1cccc(NC(=O)c2ccccc2)c1	/	.	/	.	.
C[C@H]1COc2cc(Br)ccc2S(=O)(=O)N1Cc1cn(CCC2OCCO2)nn1	/	.	/	.	.
COc1ccccc1NC(=O)C/C(C)=N/NC(=O)c1ccccn1	/	.	/	.	12.7
NS(=O)(=O)c1ccc(CCNC(=S)NC2CCCC2)cc1	.	.	.	.	.
O=c1cc(-c2ccccc2)c2c([nH]1)CCCC2	.	5.7	.	.	.
Cc1ccccc1NC(=S)c1nc2ccccc2[nH]1	.	5.8	.	1.2	.
C=C(O[C@H]1[C@H](O)CC=C(C(=O)O)[C@@H]1O)C(=O)O	/	.	/	.	.
SMILES	APP 5'UTR act	hcDAF-12 act	NF-kB neuron act	ssDAF-12 act	hgDAF-12 ag
CC(C)CN(CC(C)C)C(=O)c1cn(C(C)c2ccccc2)nn1 (stereo not drawn)	/	.	/	.	.
O=C1CCC[C@H]2Cc3nc4ccccc4cc3C[C@]23CCCN13	/	.	/	.	.
Clc1nc(CN2CCCCC2)nc2sc3c(c12)CCCC3	.	.	3.65	.	.
c1ccc(SCc2nc(-c3ccncc3)no2)cc1	.	5.6	.	.	.
OC(COc1ccccc1)CN1CCCC1 (stereo not drawn)	.	.	.	.	.
CCc1ccc(-c2nc(CS(=O)CC(=O)O)c(C)o2)cc1 (stereo not drawn)	/	.	/	.	12
Cc1ccc2nc(NC(=S)NC(=O)c3ccco3)sc2c1	163	.	.	.	12
C/C(=N\NC(=O)c1ccccn1)C12CC3CC(CC(C3)C1)C2	.	.	.	.	13
COc1ccc(N=c2cc(-c3ccc(OC)cc3)oc3ccccc23)cc1	.	.	.	1.0	.
CN(C)S(=O)(=O)Oc1cccc(C(=O)Nc2cccc(Cl)c2)c1	.	.	.	.	.
COc1ccccc1NS(=O)(=O)c1cccc(C(=O)OCc2nc3ccccc3s2)c1	.	5.6	.	2.7	.
Cc1ccc(C(=O)/C=C2\NCCNC2=O)cc1	.	.	5.03	.	12.9
COC(=O)[C@]12C[C@H](CC(=O)N3CCN(C(=O)c4ccco4)CC3)C(=O)N(CCc3ccc(OC)c(OC)c3)C1=C[C@H](C1CCCC1)O[C@@H]2C	/	.	/	.	.
O=C(c1ccccc1)n1ccc2ccc(-c3ccc4ccn(C(=O)c5ccccc5)c4c3)cc21	/	.	/	.	.
O=C(NC1CCCCC1)C(c1ccnc2ccccc12)n1c(=O)c(-c2ccco2)nc2ccccc21 (stereo not drawn)	/	.	/	1.1	.
Cc1cc(C(=O)N(C)C2CCCCC2)no1	/	.	/	.	.
CCCC1CCC2(CC1)CCC2OC(=S)Nc1ccccc1Cl (stereo not drawn)	/	.	/	.	.
